Reference: PubChem BioAssay
The source made the active and inactive calls. Unless noted, no rule for the calls is given here.

Tests used:
[1] = system: Wnt5a (protein binding on small-molecule microarray); assay: Wnt5a binders on small-molecule microarray, primary screen, biophysical, 635/667 nm fluorescence (AID 1142); conditions: 635 nm fluorescence, higher = more signal;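 also: fluorescence read at 667 nm with signal to noise per printed feature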
[2] = cell viability in Huh7 cells, primary screen, cytotoxicity control for HCV replication inhibitor project, CellTiter-Glo luminescence, basal, 48 h (AID 1143); conditions: Huh7 HCV replicon, higher = more signal, called active from +8 up or from −8 down;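 also: Huh7 hepatoma cells carrying a hepatitis C replication reporter with no stimulus; test concentration not given here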
[3] = P. aeruginosa biofilm formation inhibitors, primary screen, PAO1 strain, BacTiter-Glo luminescence, LB-PBS (AID 1144); conditions: 12 h, higher = more signal
[4] = CREB reporter modulators without forskolin, primary screen, cell-based, PC12, CRE-LacZ reporter, unstimulated (AID 1145); conditions: no forskolin, luminescence, 4.5 h, higher = more signal, called active from +8 up or from −8 down
[5] = CREB reporter modulators under forskolin, primary screen, cell-based, PC12, CRE-LacZ reporter, forskolin-stimulated (AID 1146); conditions: luminescence, 4.5 h, higher = more signal, called active from +8 up or from −8 down;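 also: PC12 cells with 6xCRE LacZ reporter stimulated by forskolin 10 µM; beta-galactosidase reporter signal reflecting CREB driven transcription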
[6] = molecular target: Streptavidin (Streptomyces avidinii) (UniProt P22629); assay: streptavidin binders on small-molecule microarray, primary screen, artefact control for SMM compound annotation, biophysical, 635/667 nm fluorescence (AID 1147); conditions: streptavidin binding, higher = more signal;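 also: signal reflects streptavidin binding to arrayed compounds as a control protein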
Streptavidin (Streptomyces avidinii), sequence (P22629 whole entry, looked up): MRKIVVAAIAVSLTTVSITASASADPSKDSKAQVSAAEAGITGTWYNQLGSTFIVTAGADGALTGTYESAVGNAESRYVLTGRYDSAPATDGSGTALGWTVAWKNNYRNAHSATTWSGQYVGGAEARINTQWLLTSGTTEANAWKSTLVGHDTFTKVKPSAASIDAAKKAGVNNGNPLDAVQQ

[7] = small-molecule binders of probe aInhba, primary screen, biochemical, small-molecule microarray, 635/667 nm fluorescence (AID 1148); conditions: higher = more signal;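 also: score merges 667nm spot fluorescence with signal-to-noise for antibody binding to printed compounds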
Torsin-1A (Homo sapiens) [8] = molecular target: Torsin-1A (Homo sapiens) (UniProt O14656); assay: torsin A binders from cell lysate, primary screen, small-molecule microarray, wild-type, 635/667 nm (AID 1149); conditions: COS7 hTOR1A-WT lysate, 635 nm fluorescence, higher = more signal
Torsin-1A (Homo sapiens), sequence (O14656 whole entry, looked up): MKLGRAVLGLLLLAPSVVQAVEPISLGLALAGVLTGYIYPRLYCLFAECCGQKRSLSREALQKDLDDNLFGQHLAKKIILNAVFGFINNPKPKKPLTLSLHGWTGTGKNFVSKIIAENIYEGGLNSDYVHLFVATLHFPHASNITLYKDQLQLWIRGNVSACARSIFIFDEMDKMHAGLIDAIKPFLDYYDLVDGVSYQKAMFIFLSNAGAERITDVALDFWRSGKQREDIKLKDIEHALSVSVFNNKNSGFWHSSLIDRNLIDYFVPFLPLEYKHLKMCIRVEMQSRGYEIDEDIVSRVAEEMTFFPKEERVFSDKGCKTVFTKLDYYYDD

Torsin-1A (Homo sapiens) [9] = molecular target: Torsin-1A (Homo sapiens) (UniProt O14656); assay: small-molecule binders of mutant TOR1A in lysate, primary screen, cell lysate, small-molecule microarray, COS7 lysate, 635/667 nm fluorescence (AID 1150); conditions: COS7 hTOR1A mutant lysate, 635 nm fluorescence, higher = more signal;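 also: score pools 667 nm emission and signal to noise measuring lysate protein binding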
[10] = system: Sonic hedgehog protein (Shh); assay: small-molecule binders of Shh protein, primary screen, biochemical, small-molecule microarray, 635/667 nm fluorescence (AID 1151); conditions: small-molecule microarray binding, 635 nm fluorescence; higher = more signal;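 also: Shh protein binding to compounds spotted on small-molecule microarray slides; score combines spot fluorescence intensity with signal-to-noise across triplicate slides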
[11] = E. coli DRC41 culture turbidity changes, primary screen, E. coli filamentation inducer project, strain DRC41, OD650, 48 h (AID 1152);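 also: E. coli MC1000 strain DRC41 lacking acrAB efflux pump and sulA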; conditions: E. coli DRC41 (acrAB sulA), higher = more signal, called active from +8 up or from −8 down
[12] = small-molecule binders of probe aLefty1, primary screen, biochemical, small-molecule microarray, 635/667 nm fluorescence (AID 1153); conditions: higher = more signal;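 also: score merges spot fluorescence with signal-to-noise ratio from the scanned slide images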
[13] = PSAC antagonists in infected red cells, primary screen, cell-based, P. falciparum Indochina, OD700, 1 h (AID 1154); conditions: P. falciparum Indochina infected RBC osmotic lysis, higher = more signal, called active from +8 up or from −8 down
[14] = PSAC antagonists in infected red cells, primary screen, cell-based, P. falciparum Indochina, OD700, 2 h (AID 1155);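 also: lysis reports solute entry through the parasite surface anion channel PSAC; channel blockers reduce lysis of infected cells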; conditions: P. falciparum Indochina infected erythrocytes, osmotic lysis OD700; higher = more signal, called active from +8 up or from −8 down
[15] = osmotic lysis modulators in infected erythrocytes, primary screen, PSAC antagonist project, cell-based, P. falciparum Indochina, OD700, 3 h (AID 1156); conditions: higher = more signal, called active from +8 up or from −8 down
[16] = PSAC antagonists in infected red cells, primary screen, cell-based, P. falciparum Indochina, OD700, 18 h (AID 1157); conditions: P. falciparum Indochina infected erythrocytes, osmotic lysis OD700, 18 h; higher = more signal, called active from +8 up or from −8 down
[17] = modulators of S6 phosphorylation in cells, primary screen, cell-based, A549, cytoblot, luminescence, serum-stimulated (AID 1158); conditions: A549 phospho-S6 cytoblot, 5 h, higher = more signal;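 also: serum-stimulated A549 lung adenocarcinoma cells; signal is phosphorylated S6 detected by cytoblot immunostaining with HRP secondary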
[18] = molecular target: NADPH oxidase 2 (Homo sapiens) (UniProt P04839); assay: NOX2-dependent H2O2 signal modulators, primary screen, NOX inhibitor project, cell-based, HEK293-NOX2, PMA-stimulated, Amplex Red fluorescence (AID 1159); conditions: 45 min, higher = more signal, called active from +8 up or from −8 down; also: test concentration not given here
NADPH oxidase 2 (Homo sapiens), sequence (P04839 whole entry, looked up): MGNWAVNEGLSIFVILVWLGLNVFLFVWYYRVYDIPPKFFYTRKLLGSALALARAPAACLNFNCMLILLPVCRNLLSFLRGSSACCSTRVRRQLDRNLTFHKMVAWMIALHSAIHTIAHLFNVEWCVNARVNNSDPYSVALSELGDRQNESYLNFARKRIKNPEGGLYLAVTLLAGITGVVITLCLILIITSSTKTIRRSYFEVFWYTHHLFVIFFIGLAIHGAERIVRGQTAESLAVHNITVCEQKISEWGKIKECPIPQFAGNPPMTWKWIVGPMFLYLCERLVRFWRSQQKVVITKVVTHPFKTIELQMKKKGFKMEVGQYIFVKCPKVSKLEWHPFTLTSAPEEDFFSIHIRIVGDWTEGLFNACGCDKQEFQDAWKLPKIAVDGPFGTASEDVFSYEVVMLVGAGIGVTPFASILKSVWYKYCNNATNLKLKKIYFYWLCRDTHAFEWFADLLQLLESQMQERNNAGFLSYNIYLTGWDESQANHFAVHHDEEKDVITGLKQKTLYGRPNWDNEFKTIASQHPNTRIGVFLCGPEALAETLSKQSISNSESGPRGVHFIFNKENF

[19] = molecular target: NADPH oxidase 4 (Homo sapiens) (UniProt Q9NPH5); assay: NOX4-dependent H2O2 signal modulators, primary screen, NOX inhibitor project, cell-based, HEK293-NOX4, tetracycline-induced, Amplex Red fluorescence (AID 1160); conditions: 45 min, higher = more signal, called active from +8 up or from −8 down
NADPH oxidase 4 (Homo sapiens), sequence (Q9NPH5 whole entry, looked up): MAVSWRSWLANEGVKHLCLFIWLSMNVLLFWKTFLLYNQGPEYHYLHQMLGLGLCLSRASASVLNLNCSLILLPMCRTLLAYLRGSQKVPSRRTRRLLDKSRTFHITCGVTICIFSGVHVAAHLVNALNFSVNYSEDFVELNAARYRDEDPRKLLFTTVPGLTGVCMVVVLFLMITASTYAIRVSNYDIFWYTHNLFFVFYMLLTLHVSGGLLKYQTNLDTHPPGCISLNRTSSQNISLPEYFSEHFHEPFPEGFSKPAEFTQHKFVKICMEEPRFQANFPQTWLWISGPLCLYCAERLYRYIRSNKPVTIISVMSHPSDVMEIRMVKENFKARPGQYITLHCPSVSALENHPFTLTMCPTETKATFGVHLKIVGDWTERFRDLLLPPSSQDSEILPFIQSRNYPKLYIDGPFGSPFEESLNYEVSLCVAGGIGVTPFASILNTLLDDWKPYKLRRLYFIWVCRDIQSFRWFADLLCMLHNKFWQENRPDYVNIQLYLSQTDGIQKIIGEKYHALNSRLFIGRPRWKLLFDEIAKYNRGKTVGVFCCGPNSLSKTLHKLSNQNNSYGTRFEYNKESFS

[20] = molecular target: NADPH oxidase 5 (Homo sapiens) (UniProt Q96PH1); assay: NOX5-dependent H2O2 signal modulators, primary screen, NOX inhibitor project, cell-based, HEK293-NOX5, Amplex Red fluorescence (AID 1161); conditions: HEK293-NOX5, ionomycin, 45 min, higher = more signal
NADPH oxidase 5 (Homo sapiens), sequence (Q96PH1 whole entry, looked up): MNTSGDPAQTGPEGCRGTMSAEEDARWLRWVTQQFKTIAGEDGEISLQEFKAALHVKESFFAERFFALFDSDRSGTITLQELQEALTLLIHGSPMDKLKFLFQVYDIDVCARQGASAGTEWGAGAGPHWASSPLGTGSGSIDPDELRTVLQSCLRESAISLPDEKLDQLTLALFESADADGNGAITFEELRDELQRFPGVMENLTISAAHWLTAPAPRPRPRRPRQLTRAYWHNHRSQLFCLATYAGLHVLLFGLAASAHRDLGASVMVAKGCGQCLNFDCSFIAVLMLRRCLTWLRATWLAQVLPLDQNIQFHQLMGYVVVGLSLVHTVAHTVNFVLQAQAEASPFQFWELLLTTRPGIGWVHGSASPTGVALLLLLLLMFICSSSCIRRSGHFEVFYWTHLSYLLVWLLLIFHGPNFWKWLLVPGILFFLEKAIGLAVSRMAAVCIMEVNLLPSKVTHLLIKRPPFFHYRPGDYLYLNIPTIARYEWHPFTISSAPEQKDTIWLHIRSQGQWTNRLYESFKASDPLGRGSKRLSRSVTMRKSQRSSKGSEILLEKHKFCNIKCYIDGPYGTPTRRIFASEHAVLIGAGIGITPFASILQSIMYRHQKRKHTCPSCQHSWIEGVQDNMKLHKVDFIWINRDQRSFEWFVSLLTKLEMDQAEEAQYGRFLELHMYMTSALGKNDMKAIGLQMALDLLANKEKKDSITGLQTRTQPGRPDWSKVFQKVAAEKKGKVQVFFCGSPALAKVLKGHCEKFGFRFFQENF

SMILES | composite z-score [1] | z-score [2] | z-score [3] | z-score [4] | z-score [5] | composite z-score [6] | composite z-score [7] | composite z-score (Torsin-1A (Homo sapiens) [8]) | composite z-score (Torsin-1A (Homo sapiens) [9]) | composite z-score [10] | z-score [11] | composite z-score [12] | z-score [13] | z-score [14] | z-score [15] | z-score [16] | z-score [17] | z-score [18] | z-score [19] | z-score [20]
COc1ccc([Si](C)(C)[C@@H]2[C@@H](CCn3cc([C@H](O)c4ccccc4)nn3)O[C@]3(C(=O)N(c4ccccc4)c4ccccc43)[C@H]2C)cc1 | -0.0872 | -6.24 (inactive) | 0.506 (inactive) | 1.6 (inactive) | -0.897 (inactive) | -0.238 | -0.22 | 0.511 | 0.283 | 0.618 | 0.424 (inactive) | -0.348 | 3.15 (inactive) | -1.51 (inactive) | 3.03 (inactive) | -1.63 (inactive) | 0.751 | -0.0239 (inactive) | 0.276 (inactive) | 0.506
CCOC(=O)C1=CC[C@@H](c2ccccc2)N(S(=O)(=O)c2ccc(C)cc2)[C@H]1C=Cc1ccccc1 | -0.109 | -2.35 (inactive) | 0.17 (inactive) | -0.0696 (inactive) | 0.521 (inactive) | 0.261 | 0.0713 | 0.0331 | -0.0749 | -0.723 | -1.11 (inactive) | 0.436 | 1.92 (inactive) | 1.12 (inactive) | -0.684 (inactive) | 0.779 (inactive) | -0.577 | 0.549 (inactive) | -0.395 (inactive) | 0.884
CCCCCN1CC=CC23O[C@@H]4C=CCOC(=O)[C@@H]4[C@H]2C(=O)N(CCO)[C@@H]3C1=O (stereo not given in full) | -0.395 | -0.143 (inactive) | 1.13 (inactive) | -0.0818 (inactive) | -0.585 (inactive) | -0.958 | -0.205 | 1.17 | 1.78 | -0.456 | -0.23 (inactive) | -0.25 | 0.0674 (inactive) | 0.31 (inactive) | 0.266 (inactive) | 0.161 (inactive) | -0.53 | 1.52 (inactive) | 0.713 (inactive) | 1.23
[N-]=[N+]=Nc1ccccc1C[C@@]1(C(=O)O)N=C(c2ccc(OCCCO)cc2)O[C@@H]1c1ccccc1N=[N+]=[N-] | -0.166 | -1.92 (inactive) | 0.0288 (inactive) | 2.09 (inactive) | -0.333 (inactive) | 1.96 | 0.151 | 0.0274 | 0.286 | -0.744 | -0.855 (inactive) | 0.384 | 29.2 (active) | 24.7 (active) | 0.648 (inactive) | 4.53 (inactive) | 0.664 | -0.041 (inactive) | 1.17 (inactive) | 1.57
Cc1nc2cc(Br)ccc2c(=O)n1Cc1cccc(O)c1 | 0.59 | 0.267 (inactive) | -0.0703 (inactive) | -1.11 (inactive) | -0.978 (inactive) | 0.57 | -0.0567 | 0.995 | 0.407 | 1.29 | 0.685 (inactive) | -0.216 | 0.73 (inactive) | 0.368 (inactive) | 0.136 (inactive) | 0.377 (inactive) | -0.257 | -0.763 (inactive) | -0.191 (inactive) | -0.302
NCCCCCNC(=O)[C@H]1C[C@H]2C(=O)N[C@@H](Cc3ccccc3)C(=O)N2[C@H]1c1ccc(O)cc1 | 0.234 | 0.169 (inactive) | -0.0304 (inactive) | 0.0124 (inactive) | -0.622 (inactive) | 1.13 | 0.641 | 0.756 | 0.842 | 0.313 | 0.097 (inactive) | 1.01 | 3.38 (inactive) | 0.288 (inactive) | 1.54 (inactive) | 0.204 (inactive) | 0.0042 | 0.354 (inactive) | -0.384 (inactive) | -0.912
COC(=O)c1c2oc(c1C(=O)OC)C(=O)N1CCC[C@H]1Cn1nncc1CN(Cc1ccccc1)C(=O)N[C@H](CO)CC2 | 0.533 | 0.246 (inactive) | -0.294 (inactive) | 0.251 (inactive) | -0.147 (inactive) | 0.0789 | -0.0448 | -0.14 | -0.0715 | 0.658 | 1.53 (inactive) | 0.0429 | 0.834 (inactive) | 0.609 (inactive) | -0.418 (inactive) | 0.924 (inactive) | 0.429 | -0.521 (inactive) | 0.556 (inactive) | 1.19
CC(C)C[C@@H]1NC(=O)[C@H]2C[C@@H](C(=O)NCCCCCN)[C@@H](c3cccc(OCCO)c3)N2C1=O | -0.0295 | -0.707 (inactive) | -0.887 (inactive) | 0.273 (inactive) | -0.673 (inactive) | -0.174 | -0.008 | 0.67 | 0.207 | -0.414 | 1.25 (inactive) | -0.0172 | 3.07 (inactive) | -0.328 (inactive) | 2.27 (inactive) | -2.15 (inactive) | 2.13 | 1.33 (inactive) | 0.993 (inactive) | 2.1
COC(=O)[C@@]1(Cc2ccc(OC)cc2)[C@H]2c3cc(C(=O)N4CCCC4)n(Cc4ccc(OC(F)(F)F)cc4)c3C[C@H]2CN1C(=O)c1ccccc1 | 0.622 | -3.34 (inactive) | 0.488 (inactive) | -0.565 (inactive) | -0.239 (inactive) | 1.73 | 0.0925 | -1.04 | -0.89 | -1.05 | -1.32 (inactive) | 0.029 | 2.24 (inactive) | 0.453 (inactive) | -0.0152 (inactive) | 1.06 (inactive) | -0.174 | 1.11 (inactive) | 1.56 (inactive) | 2.4
